A selection: hits, their analogues and other compounds. The true share with any hit is near 1.9%.
PG9 Ab binder: small molecules binding HIV-1 gp120 antibody PG9 | inhibition, % at 6.7 µM | AID 624416 | hit rate 0.43% among 360,000 | TR-FRET gp120-PG9 antibody binding; in the data active = inhibition above about 8.5%
aDG glyco up: increases alpha dystroglycan glycosylation | Pro5-aDG cells, alpha-DG glycosylation AlphaScreen (IIH6); 0% Pro5, 100% B10-LARGE cell signal | activation, % at 10 µM | hit rate 0.22% among 360,000 | AID 624168;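 active = activation of at least 8% versus controls, or a plate z-score of at least 8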;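 also: Pro5 are CHO cells carrying HIG-tagged alpha-DG that lacks glycosylation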
NCF1 inh: p47phox (human) inhibition. P14598. p47phox/p22phox peptide binding, fluorescence polarization, 2 h. inhibition, % at 24.7 µM. hit rate 0.53% among 220,000;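 active = inhibition above about 30%, limit read from the data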;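 also: 0% = p47phox with labelled peptide and 100% = labelled peptide alone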
Target sequence (P14598 whole entry, looked up): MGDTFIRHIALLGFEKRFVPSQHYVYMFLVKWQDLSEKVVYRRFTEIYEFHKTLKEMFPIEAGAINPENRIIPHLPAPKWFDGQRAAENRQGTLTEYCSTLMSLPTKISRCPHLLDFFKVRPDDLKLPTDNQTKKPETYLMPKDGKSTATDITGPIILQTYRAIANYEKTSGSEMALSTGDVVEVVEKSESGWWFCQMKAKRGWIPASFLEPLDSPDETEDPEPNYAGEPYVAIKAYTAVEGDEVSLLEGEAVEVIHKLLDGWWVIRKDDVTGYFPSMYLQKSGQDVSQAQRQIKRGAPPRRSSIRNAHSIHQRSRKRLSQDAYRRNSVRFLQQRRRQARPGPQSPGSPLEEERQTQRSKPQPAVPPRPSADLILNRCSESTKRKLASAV
EBNA-1 inh: blocks EBNA-1 binding to DNA | EBNA-1 DNA binding, fluorescence polarization | inhibition, % at 14.8 µM | hit rate 0.34% among 300,000 | AID 1950; in the data active = inhibition above about 28%
NR1D1 modulator: modulates human Rev-erb alpha binding to DNA; P20393; Rev-erbα–FITC-DNA binding, fluorescence polarization, 90 min; activity, % at 10 µM; hit rate 0.79% among 370,000;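 active = activity above about 14%, limit read from the data; passing the limit was not always enough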;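 also: 0% = DMSO wells with 35 nM protein and 100% = DMSO wells with 750 nM protein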
ZTA DNA inh: ZTA (EBV) inhibition in EBNA-1 counter-screen | inhibition, % at 11 µM | P03206 | ZTA-DNA binding, fluorescence polarization | hit rate 0.15% among 320,000; in the data active = inhibition above about 33%
Target sequence (P03206 whole entry, looked up): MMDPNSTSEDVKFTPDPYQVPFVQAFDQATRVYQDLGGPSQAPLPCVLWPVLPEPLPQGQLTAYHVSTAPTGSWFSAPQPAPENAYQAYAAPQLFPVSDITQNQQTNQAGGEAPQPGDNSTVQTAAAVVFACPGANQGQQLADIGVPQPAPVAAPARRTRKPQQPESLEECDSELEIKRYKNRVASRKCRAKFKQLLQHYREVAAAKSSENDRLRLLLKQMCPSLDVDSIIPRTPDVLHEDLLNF
Starred values were filed as active, the others as inactive; / = not tested or not shown; + = active, no number.

SMILES	PG9 Ab binder	aDG glyco up	NCF1 inh	EBNA-1 inh	NR1D1 modulator	ZTA DNA inh
CC(COc1ccc(CC#N)cc1)CN1CCC(C(O)(c2ccccc2)c2ccccc2)CC1 (stereo not given)	/	/	/	/	11.0	/
C#CCOCCOCCOCCNc1nc(N2CCN(C(=O)CCCCCCCCCCNC(=O)[C@H]([C@@H](C)CC)n3cc(CCCCCN)nn3)CC2)nc(N2CCN(C(=O)CCCCCCCCCCNC(=O)[C@@H]([C@H](C)CC)n3cc(CCCCCN)nn3)CC2)n1	/	/	/	-4.8	/	65.4*
N#CC1=C(N)SC(N)=C(C#N)C1c1cccc(O)c1	22.1*	-0.3	-100.3	-9.8	0.6	-10.8
Cc1ccc(NC(=S)N(CCCN2CCCC2)Cc2cccn2Cc2ccc(Cl)cc2)cc1Cl	-1.4	0.2	34.9*	-0.1	0.9	9.1
Cc1ccc(C(=O)NCc2ccc3c(c2)OCO3)cc1	-1.4	0.1	/	3.3	-1.1	0.6
COC(=O)[C@H](CC1(c2cn(S(=O)(=O)CC[Si](C)(C)C)c3ccccc23)C(=O)Nc2ccccc21)NC(=O)OC(C)(C)C (stereo not given in full)	/	/	/	/	-0.2	/
O=C1OC(c2cccs2)=N/C1=C\c1ccc(-c2ccccc2Cl)o1	-1.1	0.0	81.2*	/	0.0	/
COc1ccc(N(C(=O)C(C)C)S(=O)(=O)c2cccc3cccnc23)cc1	-1.9	0.7	59.3*	7.6	0.6	-5.9
C=CCn1c(SCC(=O)Nc2ccc(NC(=O)c3ccco3)c(OC)c2)nnc1-c1ccncc1	0.8	-0.4	94.2*	5.8	-5.9	-11.2
C/C(=N/NC(=O)c1ccc2c(c1)OCO2)c1ccc(NC(=O)C(F)(F)F)cc1	-2.0	0.1	33.5*	-3.5	-6.5	-19.4
CCC(C)[C@@H](C(=O)OC)N(Cc1cn(Cc2ccccc2)nn1)S(=O)(=O)c1ccccc1Br (stereo not given in full)	/	/	/	/	3.6	/
COc1ccc(CNC(=O)COC(=O)/C=C/c2ccc(Cl)cc2)cc1	0.0	-0.2	3.4	3.3	1.3	6.2
COC(=O)[C@]12C[C@H](CC(=O)NCc3cccs3)C(=O)N(Cc3ccc4c(c3)OCO4)C1=C[C@H](C(C)C)O[C@@H]2C1CC1	/	/	/	/	2.3	/
CCN(C(=O)C(C)N1C(=O)/C(=C/c2ccco2)SC1=S)C1CCS(=O)(=O)C1 (stereo not given)	-1.4	0.3	/	-13.7	-5.2	7.5
COc1cc2nc(CN3CCN(C(c4ccccc4)c4ccccc4)CC3)[nH]c(=O)c2cc1OC	/	/	63.0*	-12.5	/	1.3
CS(=O)(=O)N1CCN(c2ccc([N+](=O)[O-])c(NCCN3CCOCC3)c2)CC1	-0.2	-0.3	144.5*	8.4	4.8	-5.1
CN(C)CCCN(Cc1ccccc1)C(=S)Nc1cccc(C(F)(F)F)c1	0.2	0.7	-8.5	0.0	-0.7	-10.4
O=C(CCc1ccccc1)NC(=S)Nc1cccc(Br)c1	-0.2	-0.1	-0.6	2.4	-1.2	1.3
Cc1[nH]ccc(=O)c1OCc1ccccc1	0.3	0.1	59.4*	-5.6	-2.4	14.2
O=C(Nc1ccccc1Oc1ccccc1)NC1CCCCN(Cc2cccc(Cl)c2)C1=O (stereo not given)	/	/	/	/	-0.8	/
Cn1nc(C(C)(C)C)cc1C(=O)NCc1ccc(N2CCCC2=O)cc1	-0.4	4.7*	-17.9	5.7	-4.0	-12.3
O=C1c2cccc3cccc(c23)C(=O)N1c1ccc2ncccc2c1	-0.8	0.3	34.5*	14.2	-30.3	31.2
C#CCn1cc(C=C2C(=O)c3ccccc3C2=O)c2ccccc21	-2.2	-0.2	81.3*	/	4.5	/
O=c1cc(-c2ccccc2Cl)oc2c(NS(=O)(=O)c3ccccc3C(F)(F)F)ccc(O)c12	-0.7	0.1	-6.5	-1.2	0.5	-7.8
COC(=O)C[C@H]1CC[C@@H]2[C@@H](COc3ccc(NC(=O)c4ccccc4)cc3C(=O)N2C)O1	/	/	/	/	-4.3	/
SMILES	PG9 Ab binder	aDG glyco up	NCF1 inh	EBNA-1 inh	NR1D1 modulator	ZTA DNA inh
CN(C)c1ccnc(Nc2ccccc2)c1C#N	-0.4	0.1	1.1	8.2	-4.0	-9.2
Nc1ccc(N(CCO)CCO)cc1	-15.3	0.2	-10.5	193.4*	-8.8	+
C=CCN(Cc1ccc2c(c1)OCO2)C(C#CC1CC1)C(C)C (stereo not given)	/	/	/	/	3.3	/
O=C(Cn1nnc(-c2ccccc2F)n1)Nc1ccc(Cl)cc1	/	/	/	/	3.5	/
CCOC(=O)c1c(C)n(-c2ccc(C)cc2)c2ccc(OCC(O)CN3CCN(C)CC3)cc12 (stereo not given)	-1.5	0.1	54.0*	/	1.2	/
COc1ccc2c(CC(=O)Nc3ccc(OC)nc3)coc2c1	-1.1	0.1	34.7*	17.0	7.8	10.3
Cc1cc(C)c2c(=O)n(CC(=O)NCCCN3CCN(c4ccccc4F)CC3)sc2n1	/	/	50.9*	-0.3	/	-2.7
Cc1ccc2[nH]c3c(N4CCc5ccccc5C4)ncnc3c2c1	3.0	6.7*	-43.0	7.3	-0.1	6.7
Cc1ccc(Cn2cc(CN(C3CC3)S(=O)(=O)c3ccccc3Br)nn2)cc1	/	/	/	/	1.0	/
Cc1nn(-c2ccc(Cl)cc2)c(=O)c2ccccc12	-1.3	0.0	-7.4	-9.2	4.3	-0.8
CCOC(=O)N1CCN(C(=O)C[C@H]2C[C@@]3(C(=O)OC)C(=C[C@H](C4CCCC4)O[C@@H]3C)N(CCC3=CCCCC3)C2=O)CC1	/	/	/	/	3.1	/
COc1ccc(NS(=O)(=O)c2cccc(NC(=O)c3ccc(Cl)nc3)c2)cc1	1.1	8.5*	-8.0	-2.5	-3.5	9.9
CCCn1cc(NC(=O)c2cc(-c3ccccc3)on2)cn1	-1.4	-0.3	-15.4	8.5	-2.7	-4.4
COc1ccc(NC(=S)N(CCCN2CCCC2)Cc2cccn2Cc2ccc(Cl)cc2)cc1Cl	0.2	0.1	43.1*	-0.7	-8.4	8.7
COc1ccc(CC(=O)NNC(=O)c2nn(Cc3ccccc3)c(=O)c3ccccc23)cc1OC	0.0	-0.1	141.5*	-5.9	-0.2	-2.3
Cc1cccc(-c2oc3ccc(-c4ccc5c(c4)OCO5)cc3c2/C=C/c2ccc(N)cc2)c1	/	8.1*	/	5.1	/	4.8
CCn1c(C)cc(/C=C2/NC(=O)N(CC(=O)Nc3cccc(C)c3)C2=O)c1C	-2.3	-0.5	58.6*	1.6	-0.2	16.9
FC(F)(F)c1cccc(NC(=S)N(CCCN2CCCC2)Cc2cccn2Cc2ccc(Cl)cc2)c1	-0.6	-0.5	35.4*	-3.2	3.4	9.7
O=C(NC1CCCCN(Cc2cccc(F)c2)C1=O)c1ccc(-c2ccccc2)cc1 (stereo not given)	/	/	/	/	2.0	/
CCOC(=O)N1CCc2c(sc3nc4n(c(=O)c23)N=C(c2ccc(OC)cc2)CS4)C1	-2.3	0.1	37.9*	6.9	-27.6	-1.1
CC1Cc2nc(SCC(=O)N3CCc4ccccc43)n(C)c(=O)c2S1 (stereo not given)	-2.8	0.6	34.5*	0.2	0.9	-7.0
CCn1cc(C(=O)NCc2ccccc2F)c(=O)c2ccc(C)nc21	/	0.0	/	9.3	/	-1.8
